Bioassay records deposited in PubChem BioAssay by National Center for Advancing Translational Sciences (NCATS).
ALDH1A1 block = blocks purified human ALDH1A1 activity; Purified ALDH1A1, NADH fluorescence, propionaldehyde substrate; AID 1030; 220,000 tested, 7.3% active; P00352; Potency, µM (top dose mostly 75.3 µM), without a hit: at the top dose activity, negative = inhibition, actives largely listed as inhibitors;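 further: potency means the concentration at half of the fitted maximal effect; plate controls were no enzyme wells and a reference inhibitor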
IMPase inh = membrane-permeable compound that blocks inositol monophosphatase; inhibition (IP1 accumulation), % at 46.1 µM; P97697; 120,000 tested, under 10 active; CHO-M1 cells, IP1 accumulation, HTRF TR-FRET ratio; AID 901; active means well fitted curve in the direction sought with a large enough effect in the signal ratio, not every such curve was filed as active; inconclusive means small, poorly fitted or top-dose-only effect, or a change in a side signal; inactive means no such curve, though single readings can be large or run the other way; the % refers to the signal ratio;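 further: cells stimulated with carbachol in lithium chloride buffer; plate controls were DMSO basal wells for no effect and reference inhibitor wells for full effect; higher means more IMPase inhibition seen as more IP1 and lower FRET ratio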
Target sequence (P97697 whole entry, looked up): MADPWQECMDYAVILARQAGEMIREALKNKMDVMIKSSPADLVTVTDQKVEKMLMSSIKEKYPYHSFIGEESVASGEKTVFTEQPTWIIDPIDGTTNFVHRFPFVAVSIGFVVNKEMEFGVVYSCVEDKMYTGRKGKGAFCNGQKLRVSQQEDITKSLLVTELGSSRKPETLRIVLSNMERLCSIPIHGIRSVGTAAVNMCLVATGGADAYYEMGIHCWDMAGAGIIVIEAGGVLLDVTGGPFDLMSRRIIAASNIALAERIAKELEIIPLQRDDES
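The IP-One HTRF competitive assay in carbachol-stimulated CHO-M1 cells quantifies cellular IP1. Compounds spanned up to 46 uM final, and activity is expressed as AC50 from concentration-response fits of the ratio and donor data.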
HPGD inh = blocks human HPGD enzyme activity; P15428; purified HPGD, NADH fluorescence kinetic, PGE2 substrate; Potency, µM, inactives show top-dose activity change, negative = inhibition, most hits filed as inhibitors; 150,000 tested, 4.3% active; AID 894; further: potency means the concentration at half of the fitted maximal effect
Target sequence (P15428 whole entry, looked up): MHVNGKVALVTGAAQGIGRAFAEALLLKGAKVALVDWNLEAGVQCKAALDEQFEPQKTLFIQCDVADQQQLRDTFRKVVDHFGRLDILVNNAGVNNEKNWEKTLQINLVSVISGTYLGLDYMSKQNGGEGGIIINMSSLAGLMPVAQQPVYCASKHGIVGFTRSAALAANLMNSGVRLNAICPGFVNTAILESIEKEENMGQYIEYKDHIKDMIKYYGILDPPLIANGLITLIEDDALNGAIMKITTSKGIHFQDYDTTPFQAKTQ
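NADH formation kinetics: reaction with 30 uM PGE2 and 1 mM NAD+ (final), 20 nM enzyme, Tris-HCl pH 8 with Tween 20, after 15 min compound preincubation at room temperature. Fluorescence change, last versus first of five reads.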
An asterisk follows results filed as active. Rows were chosen to be rich in hits. Some 9% of all compounds tested hit in one or more screens of this group. Unless noted, the call rests on the fitted dose curve; in most records, active means well fitted inhibition curve with a large enough effect (not every such curve was filed as active); inconclusive means small, poorly fitted or top-dose-only effect, or another doubt; inactive means no such curve, though single readings can be large or run the other way. Unless noted, on the % scale 0 is the no-effect control and ±100 the full control effect.

What do the screens show for `C/C(N)=C(/C#N)C(=O)CSc1nncn1-c1ccccc1`?
ALDH1A1 block: 18.7%

What do the screens show for `CC(C)CNC(=O)CSc1ccc(Cl)cc1`?
ALDH1A1 block: 5.4%; IMPase inh: -6.5; HPGD inh: 15.8µM*

How did CC1CC(OC(=O)C(O)c2ccccc2)CC(C)(C)C1 (centres undefined) do in these assays?
ALDH1A1 block: 2.7%; HPGD inh: -5.5%

Results for Cc1ccc(/C=C2/NC(=O)N(Cc3ccccc3F)C2=O)o1 ?
ALDH1A1 block: 15.8µM*; IMPase inh: 1.5; HPGD inh: -17.1%

What do the screens show for `Cc1ccc(S(=O)(=O)N(C)CCCC(=O)Nc2cccc3ccccc23)cc1`?
ALDH1A1 block: -5.5%; HPGD inh: -9.8%

What do the screens show for `COc1ccc(NS(=O)(=O)c2cccc(Cl)c2Cl)cc1S(=O)(=O)N1CCCCC1`?
ALDH1A1 block: 0.355µM*; IMPase inh: -0.1; HPGD inh: -3.0%

How did CCOC(=O)c1c(C)c(C(=O)Nc2ccccc2)c(C)n1CC do in these assays?
ALDH1A1 block: -0.3%; IMPase inh: 4.7; HPGD inh: -0.7%

What do the screens show for `COc1ccc(Sc2ccccc2CN(C)C)cc1OC`?
ALDH1A1 block: -7.4%; IMPase inh: 1.7; HPGD inh: -3.9%

How did OC(CCN1CCCCC1)(c1ccccc1)C1CCCCC1 (centres undefined) do in these assays?
ALDH1A1 block: 11.2%; HPGD inh: -3.4%

How did O=C(NNC(=S)Nc1cccc(C(F)(F)F)c1)c1ccccc1Cl do in these assays?
ALDH1A1 block: 8.91µM*; HPGD inh: -19.9%

What do the screens show for `COC(=O)c1ccccc1NC(=O)COC(C)=O`?
ALDH1A1 block: 5.62µM*; IMPase inh: 0.3; HPGD inh: -0.4%

Results for Cc1ccc(NC(=O)C(=O)c2c(-c3ccccc3)cc3ccccn23)cc1S(=O)(=O)N1CCOCC1 ?
ALDH1A1 block: inconclusive; IMPase inh: 12.3; HPGD inh: -11.8%

How did O=C(CCN1C(=O)c2ccc([N+](=O)[O-])cc2C1=O)Nc1cccc(O)c1 do in these assays?
ALDH1A1 block: 12.9%; IMPase inh: -9.9; HPGD inh: -4.0%

Results for S=C(c1ccc(-c2ccc(Cl)c(Cl)c2)o1)N1CCOCC1 ?
ALDH1A1 block: 8.91µM*; IMPase inh: -15.1; HPGD inh: 25.1µM*

Results for O=C(CN(CCc1ccccc1)C(=O)c1csnn1)NC1CCCC1 ?
ALDH1A1 block: -4.3%

How did Cc1ccnc(NS(=O)(=O)c2ccc(NC(=O)c3c(-c4ccccc4Cl)noc3C)cc2)n1 do in these assays?
ALDH1A1 block: 0.6%; IMPase inh: 2.1; HPGD inh: -22.3%

What do the screens show for `Cc1ccc(NC(=O)Cn2cc(C(=O)c3cccs3)c3ccccc32)cc1C`?
IMPase inh: 2.4

How did CCCCOC(=O)N/N=C/C=C/c1ccccc1 do in these assays?
ALDH1A1 block: 7.4%; IMPase inh: 0.1

What do the screens show for `Cc1nc(SCC(=O)NCc2ccco2)nc(C)c1C`?
ALDH1A1 block: 25.1µM*; IMPase inh: -10.0; HPGD inh: 7.94µM*

What do the screens show for `COc1ccc(NC(=O)c2nn(C34CC5CC(CC(C5)C3)C4)cc2[N+](=O)[O-])cc1`?
ALDH1A1 block: 0.282µM*; HPGD inh: -8.0%

What do the screens show for `COc1cc(Cl)cc(C2NC(=O)NC(C)=C2C(C)=O)c1OCC(=O)O` (centres undefined)?
ALDH1A1 block: 2.24µM*; IMPase inh: -0.8; HPGD inh: -9.3%

How did CN1CCCC(n2nc(Cc3ccc(Cl)cc3)c3ccccc3c2=O)CC1 (centres undefined) do in these assays?
ALDH1A1 block: -2.8%; HPGD inh: 4.9%

How did CC1=CC(C)(C)N2C(=O)C(=O)c3cc(OC(=O)c4ccco4)cc1c32 do in these assays?
ALDH1A1 block: 0.631µM*

What do the screens show for `CCN(CC)S(=O)(=O)c1ccc2c(c1)nc(SCn1nnc3ccccc3c1=O)n2CC`?
ALDH1A1 block: 10µM*; IMPase inh: -7.6; HPGD inh: -15.9%

Results for COC(=O)CN(C#N)c1nc(NC(C)C)nc(NC(C)C)n1 ?
ALDH1A1 block: 7.8%

What do the screens show for `COCCN(C(=O)Cc1cccs1)C(C(=O)NC1CCCC1)c1cc(OC)c(OC)c(OC)c1` (centres undefined)?
ALDH1A1 block: 2.3%

How did NCCn1c(=O)c(CCc2ccccc2)nc2cncnc21 do in these assays?
ALDH1A1 block: -3.2%

How did COc1ccc(CNC(=O)c2cnn3c(C(F)F)cc(C)nc23)cc1OC do in these assays?
ALDH1A1 block: 16.5%; IMPase inh: 11.2; HPGD inh: -14.3%

What do the screens show for `Cc1cccc(NC(=O)CSC2=Nc3ccccc3C3=NC(CCC(=O)NCc4ccc(F)cc4)C(=O)N23)c1` (centres undefined)?
IMPase inh: 1.0

Results for CCN(CC)CCCC(C)NC(=O)c1ccc(-n2c(=O)c(=O)[nH]c3ccccc32)cc1 (centres undefined) ?
ALDH1A1 block: -4.3%; HPGD inh: -9.2%

What do the screens show for `O=C(CN1CCCN(S(=O)(=O)c2ccc(Br)cc2)CC1)Nc1ccc2c(c1)OCO2`?
ALDH1A1 block: 11.2µM*; IMPase inh: 10.1; HPGD inh: -8.4%

Results for COc1ccc(CCNC(=O)CSc2ncn[nH]2)cc1 ?
ALDH1A1 block: 2.3%; IMPase inh: -15.5; HPGD inh: -7.9%

What do the screens show for `COC(=O)c1ccc2c(=O)n(CCCCCC(=O)O)c(=S)[nH]c2c1`?
ALDH1A1 block: 14.1µM*; HPGD inh: inconclusive

Results for Cc1cc(NC(=O)CSc2nc3ccccc3c(=O)n2C2CCCC2)no1 ?
ALDH1A1 block: 5.1%; IMPase inh: 6.9; HPGD inh: -0.8%

Results for COc1cc(-c2nc(SCC(=O)Nc3ccc(C)cc3)c(-c3ccc(F)cc3)[nH]2)cc(OC)c1OC ?
IMPase inh: 8.0

Results for Cn1c(=O)c2c(nc(/C=C\c3cccc(Cl)c3)n2C)n(C)c1=O ?
IMPase inh: -3.7

What do the screens show for `COc1ccc(NC(=O)c2ccc(Cl)nc2)cc1S(=O)(=O)N1CCCCC1`?
ALDH1A1 block: 4.1%

Results for COc1ccc(C(=O)N2CCN(c3ccccc3OC)CC2)cc1 ?
ALDH1A1 block: -5.4%

How did COc1ccccc1N1CCN(Cc2nnc(-c3ccccc3C)o2)CC1 do in these assays?
IMPase inh: 7.2

What do the screens show for `CCOc1ccc(NC(=O)Cn2nnc(C(=O)NCc3ccco3)c2N)cc1`?
ALDH1A1 block: 0.6%; IMPase inh: -6.4; HPGD inh: 7.8%

How did CN(C)C1C(=O)C(C(N)=O)=C(O)[C@@]2(O)C(=O)C3=C(O)c4c(O)ccc(Cl)c4[C@@H](O)C3C[C@@H]12 (some centres undefined) do in these assays?
ALDH1A1 block: -6.2%; HPGD inh: -22.3%

What do the screens show for `CC(C)[C@H](NS(=O)(=O)c1cccc(Cl)c1)C(=O)OCC(=O)N1CCN(c2ccccc2)CC1`?
ALDH1A1 block: 2.51µM*; IMPase inh: 3.7; HPGD inh: -9.2%

Results for COc1cc(/C=N/NC(=O)C(=O)NCc2cccnc2)cc(OC)c1OC ?
ALDH1A1 block: 8.1%; HPGD inh: -15.8%

Results for CC1=NN(c2ccccc2)C(=O)/C1=C/C=C/c1ccccc1 ?
ALDH1A1 block: inconclusive; HPGD inh: -11.2%

What do the screens show for `CN(C)c1cc[n+](Cc2c(Cl)cccc2Cl)cc1`?
ALDH1A1 block: 4.4%; IMPase inh: 19.5; HPGD inh: 1.5%
